Measurements reported in PubChem BioAssay (Tox21).
Results filed as inconclusive are left out. A call without a number means that no potency is given here. The source made the active and inactive calls. The call rests on the fitted dose curve; in most records, active means well fitted curve in the direction sought with a large enough effect in the repeat runs; inconclusive means weak or mixed curves; inactive means no such curve, though single readings can be large; an effect the other way counts as inactive or inconclusive.

Experiment: qHTS RealTime-Glo MT Cell Viability Assay in HEK293 cells - 24 hour (AID 1224886); further: top concentration of the series differs between compounds; nearly all actives have a fitted effect of over 50% in size
Details: RealTime-Glo luminescence; series mostly up to 76.8 µM
Procedure, shortened: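 Cells + reagent dispensed (600 cells/well, HEK293) → 5 h at 37 C/5% CO2 → 23 nL compound in DMSO pinned → 40 h at 37 C → luminescence read at 0, 8, 16, 24, 32, 40 h.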

SMILES | Potency | activity change, negative = cytotoxicity
CC(=O)OCC(=O)Nc1cc(C#N)cc(NC(=O)COC(C)=O)c1Cl | inactive | –
Cc1ccnc(N)c1 | inactive | –
CCn1cc(C(=O)O)c(=O)c2cnc(N3CCCC3)nc21 | – | 7.35% [at 6.97 µM] (inactive)
CC(Oc1cc(Cl)ccc1Cl)C(=O)O (stereo not drawn) | inactive | –
C/C=C(\C)C(C)=O | inactive | –
CCOCCOCC | inactive | –
c1ccc2cnccc2c1 | inactive | –
O=C[O][Al]([O]C=O)[O]C=O | inactive | –
CN(C)CCN(C)CCO | inactive | –
Cc1ccc(C(C)NC(=O)[C@@H](NC(=O)OC(C)C)C(C)C)cc1 (stereo partly drawn) | inactive | –
CC1(C)CC(OC(=O)CCCCCCCCC(=O)OC2CC(C)(C)NC(C)(C)C2)CC(C)(C)N1 | – | 13.9% [at 15.8 µM] (inactive)
CC(=O)O[C@H]1C[C@@H]2CC[C@@]1(C)C2(C)C | inactive | –
C=CC/C=C/C | inactive | –
CSc1cnccn1 | inactive | –
[O-][n+]1cccc(/C(Cl)=N/OC[C@@H](O)CN2CCCCC2)c1 | inactive | –
COC(=O)CCCCC(CCSS/C(CCO)=C(\C)N(C=O)Cc1cnc(C)nc1N)SC(C)=O (stereo not drawn) | inactive | –
c1ccc(-c2nn[nH]n2)cc1 | inactive | –
O=C1CCCCO1 | inactive | –
CC1=C(O)C(=O)C(C)O1 (stereo not drawn) | inactive | –
O=C(O)CSCC(=O)NC1CCSC1=O (stereo not drawn) | inactive | –
CC(=O)c1cc(C)oc1C | inactive | –
C=C(C)[C@@H]1CC=C(C)C(=O)C1 | inactive | –
Cc1c(NC(=O)c2cccnc2)c(=O)n(-c2ccccc2)n1C | inactive | –
CC(=O)C(C)O (stereo not drawn) | inactive | –
CC(=O)CCC1=C(C)CCCC1(C)C | inactive | –
CC1OCCC1=O (stereo not drawn) | inactive | –
O/N=C/C=N/O | inactive | –

Experiment: A CellTox Green Cytotoxicity Assay to monitor cytotoxicity in HEK293 cells - 16 hour (AID 1224888); further: nearly all actives have a fitted effect of over 35% in size
Details: CellTox Green fluorescence; series mostly up to 76.8 µM
Procedure, shortened: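 Cells (HEK293, 600/well) and dye reagent are dispensed together. After 5 h at 37 C, 23 nL compound is pinned in. Plates stay at 37 C for 40 h with fluorescence read at 0h, 8h, 16h, 24h, 32h and 40h.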

SMILES | Potency | activity change
c1ccc(B(c2ccccc2)c2ccccc2)cc1 | inactive | –
CCn1cc(C(=O)O)c(=O)c2cnc(N3CCCC3)nc21 | – | 2.01% [at 6.97 µM, stronger effect = higher value] (inactive)
CC(Oc1cc(Cl)ccc1Cl)C(=O)O (stereo not drawn) | inactive | –
c1ccc2cnccc2c1 | inactive | –
CCCCCCCCCCCCCBr | inactive | –
CN(C)CCN(C)CCO | inactive | –
Cc1ccc(C(C)NC(=O)[C@@H](NC(=O)OC(C)C)C(C)C)cc1 (stereo partly drawn) | inactive | –
CC1(C)CC(OC(=O)CCCCCCCCC(=O)OC2CC(C)(C)NC(C)(C)C2)CC(C)(C)N1 | – | -6.19% [at 15.8 µM, stronger effect = higher value] (inactive)
[O]=[Mo](=[O])=[O] | – | -32.5% [at 15.8 µM, stronger effect = higher value] (inactive)
CSc1cnccn1 | inactive | –
COC(=O)CCCCC(CCSS/C(CCO)=C(\C)N(C=O)Cc1cnc(C)nc1N)SC(C)=O (stereo not drawn) | inactive | –
c1ccc(-c2nn[nH]n2)cc1 | inactive | –
C=CCSSCCC | inactive | –
O=C1CCCCO1 | inactive | –
CC1=C(O)C(=O)C(C)O1 (stereo not drawn) | inactive | –
COc1nc(N)nc2nc[nH]c12 | inactive | –
O=C(O)CSCC(=O)NC1CCSC1=O (stereo not drawn) | inactive | –
CC(C)C[C@@H]1[C@H](c2ccccc2)OC(=O)N1CCCN1CCCCCC1 | inactive | –
CC(=O)c1cc(C)oc1C | inactive | –
C=C(C)[C@@H]1CC=C(C)C(=O)C1 | inactive | –
Cc1c(NC(=O)c2cccnc2)c(=O)n(-c2ccccc2)n1C | inactive | –
CC(=O)C(C)O (stereo not drawn) | inactive | –
CN(C)CC/C=C1/c2ccccc2COc2ccc(CC(=O)O)cc21 | inactive | –
CC1OCCC1=O (stereo not drawn) | inactive | –
O/N=C/C=N/O | inactive | –
CCOC(CN1CCN(CC(C)C(=O)c2ccccc2)CC1)c1ccccc1 (stereo not drawn) | – | -4.55% [at 15.8 µM, stronger effect = higher value] (inactive)
